# Source: the supplement of paper PMC11732987, “Enantioselective OTUD7B fragment discovery through chemoproteomics screening and high-throughput optimisation” (Communications Chemistry, 2025)
# A number with no mark means an inactive call.
# Key:
# Test in all cases: log2 ratio of Biotin-Ahx-Ub-VS probe labelling (fragment/DMSO); higher = less target engagement (more negative = stronger competition), active = hit call of the paper (q ≤ 0.05, log2 ratio ≤ -1)
# Settings in all cases: compound concentration: 200 uM; treatment time: 3 h
# [1] = target: T1, USP19 (UniProt O94966)
# T1 sequence (whole entry): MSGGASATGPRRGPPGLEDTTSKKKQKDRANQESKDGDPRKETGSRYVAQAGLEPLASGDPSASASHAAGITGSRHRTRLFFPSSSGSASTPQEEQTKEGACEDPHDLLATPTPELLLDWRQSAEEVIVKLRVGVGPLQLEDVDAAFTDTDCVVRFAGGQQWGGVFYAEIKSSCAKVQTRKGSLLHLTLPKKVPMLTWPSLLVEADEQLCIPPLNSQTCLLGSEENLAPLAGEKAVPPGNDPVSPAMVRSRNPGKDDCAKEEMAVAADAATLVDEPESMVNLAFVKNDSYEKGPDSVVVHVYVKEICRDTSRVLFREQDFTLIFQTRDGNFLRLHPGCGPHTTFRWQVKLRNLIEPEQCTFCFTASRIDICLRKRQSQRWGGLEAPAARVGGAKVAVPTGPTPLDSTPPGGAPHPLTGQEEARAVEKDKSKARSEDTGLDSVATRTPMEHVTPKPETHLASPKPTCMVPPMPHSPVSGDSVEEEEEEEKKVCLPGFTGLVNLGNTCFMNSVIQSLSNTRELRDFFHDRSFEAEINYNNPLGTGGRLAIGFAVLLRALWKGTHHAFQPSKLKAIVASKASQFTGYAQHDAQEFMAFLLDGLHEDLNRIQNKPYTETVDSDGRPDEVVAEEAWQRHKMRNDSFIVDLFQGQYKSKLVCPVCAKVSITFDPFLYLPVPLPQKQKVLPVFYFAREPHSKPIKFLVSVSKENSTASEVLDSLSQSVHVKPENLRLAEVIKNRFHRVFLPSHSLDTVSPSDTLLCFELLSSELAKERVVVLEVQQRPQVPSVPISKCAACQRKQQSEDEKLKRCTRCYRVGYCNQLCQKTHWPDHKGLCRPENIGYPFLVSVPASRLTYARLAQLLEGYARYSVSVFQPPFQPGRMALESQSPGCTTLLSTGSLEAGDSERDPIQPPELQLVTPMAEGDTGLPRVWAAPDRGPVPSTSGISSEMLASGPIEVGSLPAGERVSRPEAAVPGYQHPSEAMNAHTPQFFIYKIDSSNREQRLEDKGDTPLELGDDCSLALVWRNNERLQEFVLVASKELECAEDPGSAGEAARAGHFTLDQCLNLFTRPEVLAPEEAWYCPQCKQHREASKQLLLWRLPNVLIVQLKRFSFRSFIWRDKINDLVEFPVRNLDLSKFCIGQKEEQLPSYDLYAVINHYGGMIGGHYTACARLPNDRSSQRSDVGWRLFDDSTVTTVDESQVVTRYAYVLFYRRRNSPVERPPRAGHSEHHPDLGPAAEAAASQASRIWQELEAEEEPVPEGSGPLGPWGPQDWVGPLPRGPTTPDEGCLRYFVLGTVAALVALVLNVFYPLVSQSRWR
# In short: (§1)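 Labelled DUBs from HEK293T lysate were NeutrAvidin-enriched, digested with LysC and trypsin, and run by diaPASEF LC-MS/MS. Before that, each 495 µg sample in Tris/CHAPS/IGEPAL buffer with protease inhibitors was treated in triplicate with fragment at 200 µM or vehicle for 3 h, then with Biotin-Ahx-Ub-VS at 0.5 µM final for 1 h. Values are average log2 ratios of fragment over vehicle by unpaired t-test, based on global-median-normalised Spectronaut label-free quantities from proteins with ≥2 unique peptides.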
# [2] = target: T2, USP22 (UniProt Q9UPT9)
# T2 sequence (whole entry): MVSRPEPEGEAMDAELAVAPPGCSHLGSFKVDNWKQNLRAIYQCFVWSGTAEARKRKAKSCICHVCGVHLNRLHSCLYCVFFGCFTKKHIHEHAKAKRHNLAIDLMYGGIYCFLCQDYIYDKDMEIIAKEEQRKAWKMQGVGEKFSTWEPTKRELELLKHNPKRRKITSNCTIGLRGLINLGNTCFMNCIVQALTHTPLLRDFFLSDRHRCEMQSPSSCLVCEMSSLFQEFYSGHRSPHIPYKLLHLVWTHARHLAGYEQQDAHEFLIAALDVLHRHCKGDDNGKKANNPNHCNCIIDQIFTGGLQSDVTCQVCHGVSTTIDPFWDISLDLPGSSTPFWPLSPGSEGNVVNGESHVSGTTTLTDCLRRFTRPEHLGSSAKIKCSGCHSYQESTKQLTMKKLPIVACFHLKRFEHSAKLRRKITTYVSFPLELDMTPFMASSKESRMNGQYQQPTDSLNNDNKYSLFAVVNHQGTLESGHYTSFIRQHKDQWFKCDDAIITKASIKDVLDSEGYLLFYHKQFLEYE
# In short: as §1
# [3] = target: USP24 (UniProt Q9UPU5)
# In short: as §1
# [4] = target: T3, USP25 (UniProt Q9UHP3)
# T3 sequence (whole entry): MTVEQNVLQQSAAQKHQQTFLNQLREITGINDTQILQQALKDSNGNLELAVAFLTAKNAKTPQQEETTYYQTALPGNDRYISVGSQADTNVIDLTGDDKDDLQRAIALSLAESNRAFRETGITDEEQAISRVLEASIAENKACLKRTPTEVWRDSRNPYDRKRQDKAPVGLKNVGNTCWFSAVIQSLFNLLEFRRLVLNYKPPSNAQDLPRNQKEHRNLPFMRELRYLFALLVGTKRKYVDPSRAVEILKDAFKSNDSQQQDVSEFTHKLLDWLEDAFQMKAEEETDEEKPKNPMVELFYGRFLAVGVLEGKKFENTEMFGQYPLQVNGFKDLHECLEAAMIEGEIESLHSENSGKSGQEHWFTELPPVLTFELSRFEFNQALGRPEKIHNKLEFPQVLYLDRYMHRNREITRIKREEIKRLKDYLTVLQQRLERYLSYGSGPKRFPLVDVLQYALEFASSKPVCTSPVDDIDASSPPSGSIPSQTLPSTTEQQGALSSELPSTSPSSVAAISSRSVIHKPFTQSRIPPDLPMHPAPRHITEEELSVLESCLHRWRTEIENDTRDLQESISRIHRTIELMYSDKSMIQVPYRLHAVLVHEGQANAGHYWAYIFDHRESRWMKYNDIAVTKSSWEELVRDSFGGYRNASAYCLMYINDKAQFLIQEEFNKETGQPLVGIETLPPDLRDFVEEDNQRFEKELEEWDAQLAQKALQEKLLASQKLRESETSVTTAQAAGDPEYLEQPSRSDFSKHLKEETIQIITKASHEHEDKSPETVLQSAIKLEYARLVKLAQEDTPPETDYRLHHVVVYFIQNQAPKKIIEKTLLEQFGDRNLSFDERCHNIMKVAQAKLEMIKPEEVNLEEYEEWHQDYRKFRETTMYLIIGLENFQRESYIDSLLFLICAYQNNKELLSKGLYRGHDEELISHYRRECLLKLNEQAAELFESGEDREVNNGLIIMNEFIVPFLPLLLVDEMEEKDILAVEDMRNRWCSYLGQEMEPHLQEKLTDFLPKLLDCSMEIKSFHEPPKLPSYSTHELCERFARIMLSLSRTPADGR
# In short: as §1
# [5] = target: T4, USP28 (UniProt Q96RU2)
# T4 sequence (whole entry): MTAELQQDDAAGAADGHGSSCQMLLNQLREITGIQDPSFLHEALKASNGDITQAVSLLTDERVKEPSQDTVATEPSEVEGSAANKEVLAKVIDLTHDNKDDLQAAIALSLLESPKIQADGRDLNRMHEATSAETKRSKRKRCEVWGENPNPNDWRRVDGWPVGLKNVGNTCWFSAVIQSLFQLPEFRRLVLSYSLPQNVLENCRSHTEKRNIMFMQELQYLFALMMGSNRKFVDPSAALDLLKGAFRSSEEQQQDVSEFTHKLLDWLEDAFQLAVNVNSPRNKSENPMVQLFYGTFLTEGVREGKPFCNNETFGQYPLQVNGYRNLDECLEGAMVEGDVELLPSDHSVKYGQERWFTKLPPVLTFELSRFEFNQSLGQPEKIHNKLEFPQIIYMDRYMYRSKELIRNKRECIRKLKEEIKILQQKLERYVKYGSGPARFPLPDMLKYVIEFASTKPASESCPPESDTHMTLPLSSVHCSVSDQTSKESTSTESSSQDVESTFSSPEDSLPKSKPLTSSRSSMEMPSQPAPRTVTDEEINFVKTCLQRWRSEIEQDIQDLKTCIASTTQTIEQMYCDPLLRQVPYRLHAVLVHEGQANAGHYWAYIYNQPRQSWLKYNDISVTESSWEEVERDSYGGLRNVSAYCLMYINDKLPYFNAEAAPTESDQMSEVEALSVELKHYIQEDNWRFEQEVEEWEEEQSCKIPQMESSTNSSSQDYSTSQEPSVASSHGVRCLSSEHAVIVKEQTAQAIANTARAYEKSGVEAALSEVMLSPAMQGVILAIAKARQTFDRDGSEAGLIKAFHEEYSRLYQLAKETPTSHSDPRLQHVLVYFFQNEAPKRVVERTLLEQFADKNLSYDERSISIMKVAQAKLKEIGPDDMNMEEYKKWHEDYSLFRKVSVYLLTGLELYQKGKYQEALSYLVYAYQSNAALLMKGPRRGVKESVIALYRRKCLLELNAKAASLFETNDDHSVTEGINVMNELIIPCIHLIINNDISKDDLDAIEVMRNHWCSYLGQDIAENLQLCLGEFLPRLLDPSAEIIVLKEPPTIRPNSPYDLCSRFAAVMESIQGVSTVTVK
# In short: as §1
# USP24, sequence (Q9UPU5 whole entry): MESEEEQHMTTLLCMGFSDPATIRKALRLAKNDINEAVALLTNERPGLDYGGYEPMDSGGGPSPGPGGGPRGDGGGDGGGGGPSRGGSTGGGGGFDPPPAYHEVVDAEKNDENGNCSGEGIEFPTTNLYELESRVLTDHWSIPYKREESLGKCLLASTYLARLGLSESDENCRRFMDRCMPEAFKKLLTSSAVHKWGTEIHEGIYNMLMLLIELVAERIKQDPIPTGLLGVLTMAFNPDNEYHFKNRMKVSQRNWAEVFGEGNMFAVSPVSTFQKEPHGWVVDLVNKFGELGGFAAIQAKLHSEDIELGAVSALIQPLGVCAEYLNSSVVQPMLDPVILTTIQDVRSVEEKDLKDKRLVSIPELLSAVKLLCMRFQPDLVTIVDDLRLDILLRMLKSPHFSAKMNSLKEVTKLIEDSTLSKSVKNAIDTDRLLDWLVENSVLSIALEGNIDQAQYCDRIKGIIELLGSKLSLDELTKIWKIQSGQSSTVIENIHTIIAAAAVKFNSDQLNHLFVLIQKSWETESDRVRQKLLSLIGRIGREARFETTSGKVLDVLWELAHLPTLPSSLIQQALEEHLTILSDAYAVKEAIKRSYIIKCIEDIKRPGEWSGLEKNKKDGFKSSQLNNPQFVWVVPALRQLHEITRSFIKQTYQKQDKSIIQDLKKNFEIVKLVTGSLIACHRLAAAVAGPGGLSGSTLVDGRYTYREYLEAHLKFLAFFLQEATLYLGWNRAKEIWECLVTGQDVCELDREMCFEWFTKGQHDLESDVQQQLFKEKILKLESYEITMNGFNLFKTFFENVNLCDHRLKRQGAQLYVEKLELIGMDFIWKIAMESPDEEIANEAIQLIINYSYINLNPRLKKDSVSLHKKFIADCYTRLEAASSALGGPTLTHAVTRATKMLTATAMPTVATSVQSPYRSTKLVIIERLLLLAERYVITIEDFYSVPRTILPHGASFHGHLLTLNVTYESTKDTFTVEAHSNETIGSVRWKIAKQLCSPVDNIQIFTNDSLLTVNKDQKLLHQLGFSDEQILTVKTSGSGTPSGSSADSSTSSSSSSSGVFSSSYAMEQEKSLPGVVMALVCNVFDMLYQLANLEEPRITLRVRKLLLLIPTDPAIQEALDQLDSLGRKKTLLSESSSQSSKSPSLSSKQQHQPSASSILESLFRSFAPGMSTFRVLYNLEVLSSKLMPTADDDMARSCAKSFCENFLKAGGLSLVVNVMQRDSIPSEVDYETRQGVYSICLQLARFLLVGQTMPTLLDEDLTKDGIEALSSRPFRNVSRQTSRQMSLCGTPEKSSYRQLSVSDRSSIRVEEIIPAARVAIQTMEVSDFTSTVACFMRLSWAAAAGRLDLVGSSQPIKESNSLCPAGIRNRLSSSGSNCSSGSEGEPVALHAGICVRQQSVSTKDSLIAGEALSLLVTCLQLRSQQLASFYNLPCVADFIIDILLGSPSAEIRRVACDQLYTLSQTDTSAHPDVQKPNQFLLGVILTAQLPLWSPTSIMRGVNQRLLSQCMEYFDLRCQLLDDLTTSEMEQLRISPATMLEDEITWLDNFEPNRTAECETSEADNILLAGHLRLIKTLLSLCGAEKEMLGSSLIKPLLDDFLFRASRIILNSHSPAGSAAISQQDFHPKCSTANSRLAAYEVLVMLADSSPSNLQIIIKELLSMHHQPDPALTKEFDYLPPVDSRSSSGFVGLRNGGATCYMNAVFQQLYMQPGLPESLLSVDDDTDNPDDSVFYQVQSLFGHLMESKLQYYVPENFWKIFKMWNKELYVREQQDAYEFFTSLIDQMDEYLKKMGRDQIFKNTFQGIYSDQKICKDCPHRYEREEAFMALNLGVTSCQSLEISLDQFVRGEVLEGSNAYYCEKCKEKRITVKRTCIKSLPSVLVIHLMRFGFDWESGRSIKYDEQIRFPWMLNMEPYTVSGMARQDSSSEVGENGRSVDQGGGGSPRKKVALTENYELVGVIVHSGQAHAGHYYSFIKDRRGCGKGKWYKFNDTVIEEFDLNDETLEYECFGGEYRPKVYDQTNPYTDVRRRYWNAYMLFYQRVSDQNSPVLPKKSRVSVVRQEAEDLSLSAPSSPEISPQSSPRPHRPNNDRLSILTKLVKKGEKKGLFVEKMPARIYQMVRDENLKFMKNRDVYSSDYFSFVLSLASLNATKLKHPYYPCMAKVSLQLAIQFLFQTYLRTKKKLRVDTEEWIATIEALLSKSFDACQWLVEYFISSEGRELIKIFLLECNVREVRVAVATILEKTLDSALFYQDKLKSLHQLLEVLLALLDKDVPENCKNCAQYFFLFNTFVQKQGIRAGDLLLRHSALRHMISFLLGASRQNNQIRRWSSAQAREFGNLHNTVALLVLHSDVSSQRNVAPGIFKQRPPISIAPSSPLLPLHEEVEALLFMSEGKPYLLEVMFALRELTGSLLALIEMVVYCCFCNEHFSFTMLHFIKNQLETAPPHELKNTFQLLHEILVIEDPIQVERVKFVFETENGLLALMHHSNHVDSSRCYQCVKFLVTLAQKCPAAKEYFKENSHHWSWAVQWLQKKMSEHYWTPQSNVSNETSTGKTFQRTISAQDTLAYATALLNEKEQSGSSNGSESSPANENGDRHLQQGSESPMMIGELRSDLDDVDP
smiles,measurement,setting,value
O=C(CCl)N1CCc2nc[nH]c2C1c1ccc(Cl)cc1 (stereo not given),log2 ratio of Biotin-Ahx-Ub-VS probe labelling,[1],-0.509
same,log2 ratio of Biotin-Ahx-Ub-VS probe labelling,[2],0.00421
same,log2 ratio of Biotin-Ahx-Ub-VS probe labelling,[3],-1.47 (active)
same,log2 ratio of Biotin-Ahx-Ub-VS probe labelling,[4],-0.591
same,log2 ratio of Biotin-Ahx-Ub-VS probe labelling,[5],-0.738
